Only some compounds are listed: those with a hit (about 1.4% of all), similar ones and a draw of the others.
EPAC1 agonist – agonists of human EPAC1 | O95398 | EPAC1 agonist qHTS, biochemical assay; response scale: 100% = response to 6.5 mM cAMP | Potency, µM (titrated, usually from 154 µM), for the others: at the highest dose activation, actives largely listed as activators | actives 0.073% (n = 360,000); note: nearly all actives have a fitted effect of over 60% in size
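Nucleotide exchange assay: 100 nM EPAC1 with 250 nM Rap1B loaded with BODIPY-GDP and 50 uM GDP, room temperature. Fluorescence (480/540 nm) read every 5 min for 30 min; signal change normalized to 6.5 mM cAMP as full agonist.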
USP1 inh – inhibitors of human USP1/UAF1 deubiquitinase; O94782; recombinant USP1/UAF1, Ub-Rhodamine cleavage fluorescence; Potency, µM (series often up to 57.1 µM), for the others: at the top dose activity change, negative = inhibition, most hits filed as inhibitors; actives 0.23% (n = 390,000); AID 743255; note: % is set by controls: 0 for no effect and ±100 for the full control effect; nearly all actives have a fitted effect of over 60% in size
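In this screen, compounds sit with the deubiquitinase complex (1nM) for 15 min at room temperature before Ub-Rho is added at 150nM final. Fluorescence rise is then followed for 6 reads every 60 seconds.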
EPAC2 antagonist – antagonists of human EPAC2; Q8WZA2; EPAC2 GEF exchange of Rap1B-BODIPY-GDP, fluorescence; Potency, µM (highest dose often 114 µM), without a hit: at the highest dose activity, negative = inhibition, actives largely listed as inhibitors; actives 0.18% (n = 360,000); AID 720708; note: % is set by controls: 0 for no effect and ±100 for the full control effect; nearly all actives have a fitted effect of over 45% in size
Target sequence (Q8WZA2 whole entry, looked up): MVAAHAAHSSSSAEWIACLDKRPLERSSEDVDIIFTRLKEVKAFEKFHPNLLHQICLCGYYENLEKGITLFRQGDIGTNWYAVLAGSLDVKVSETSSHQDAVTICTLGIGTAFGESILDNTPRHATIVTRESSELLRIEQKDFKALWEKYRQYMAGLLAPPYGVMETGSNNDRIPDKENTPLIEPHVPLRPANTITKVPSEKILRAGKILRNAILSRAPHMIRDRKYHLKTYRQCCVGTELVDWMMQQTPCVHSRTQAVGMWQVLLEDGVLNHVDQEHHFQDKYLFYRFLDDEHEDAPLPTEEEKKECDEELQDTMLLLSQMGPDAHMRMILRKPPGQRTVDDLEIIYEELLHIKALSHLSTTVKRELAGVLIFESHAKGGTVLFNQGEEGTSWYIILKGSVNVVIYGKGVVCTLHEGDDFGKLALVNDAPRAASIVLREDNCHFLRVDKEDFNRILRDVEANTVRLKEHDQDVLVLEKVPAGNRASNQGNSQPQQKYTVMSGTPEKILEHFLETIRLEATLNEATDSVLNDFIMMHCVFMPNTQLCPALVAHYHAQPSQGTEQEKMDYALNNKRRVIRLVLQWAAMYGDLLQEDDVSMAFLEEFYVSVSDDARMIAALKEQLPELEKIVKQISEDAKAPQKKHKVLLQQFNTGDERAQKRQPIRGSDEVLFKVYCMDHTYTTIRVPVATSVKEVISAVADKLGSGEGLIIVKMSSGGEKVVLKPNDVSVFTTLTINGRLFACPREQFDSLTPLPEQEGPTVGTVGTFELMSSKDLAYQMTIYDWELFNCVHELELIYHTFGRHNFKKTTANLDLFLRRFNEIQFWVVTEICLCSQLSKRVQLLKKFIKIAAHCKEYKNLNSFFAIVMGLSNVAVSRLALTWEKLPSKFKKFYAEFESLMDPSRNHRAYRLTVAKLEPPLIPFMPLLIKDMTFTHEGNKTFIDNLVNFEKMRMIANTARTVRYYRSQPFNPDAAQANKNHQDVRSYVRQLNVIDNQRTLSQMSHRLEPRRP
EPAC2 ag – EPAC2 (human) agonism; actives 0.079% (n = 360,000); Potency, µM (series often up to 154 µM), for inactives: at the highest dose activation, most hits filed as activators; EPAC2 activation, biochemical qHTS; response scale: 100% = 6.5 mM cAMP response; Q8WZA2; note: nearly all actives have a fitted effect of over 50% in size
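Each well held 100 nM EPAC2, 250 nM RAP1B-BODIPY-GDP and 50 uM GDP. Fluorescence, read at 5-min intervals to 30 min, was referenced to a 6.5 mM cAMP positive control.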
BRCA1 expr act – activators of BRCA1 expression; Potency, µM (doses to about 46.1 µM), for the others: at the top dose activation, actives largely listed as activators; MCF7-BRCA1-FFLuc reporter, luminescence, 48 h; response scale: scaled: vehicle 0%, 10 µM genistein 100%; actives 1.1% (n = 380,000); note: nearly all actives have a fitted effect of over 80% in size
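MCF7-BRCA1-FFLuc cells, 2000/well in phenol-red-free MEM, attached 2 h then treated 48 h at 37 C. Luciferase luminescence read 15 min after reagent; normalized to genistein maximum activation (10microM) and DMSO, concentration-response fitted.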
EPAC1 antag – antagonists of human EPAC1. O95398. EPAC1 GEF assay, Rap1b-BODIPY-GDP exchange fluorescence. Potency, µM (top dose mostly 115 µM), for the others: at the highest dose activity change, negative = inhibition, usual class: inhibitors. actives 0.14% (n = 360,000). AID 720709;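 note: plate controls were vehicle for no effect and positive control for full effect; nearly all actives have a fitted effect of over 50% in size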
* marks the source's active call; other numbers are inactive results; i = inactive; ? = inconclusive; . = not tested or not shown; ! = not active in a repeat. Calls come from the whole dose curve; as a rule, active = well fitted curve in the direction sought with a large enough effect; inconclusive = small, poorly fitted or top-dose-only effect, or another doubt; inactive = no such curve, though single readings can be large; an effect the other way counts as inactive or inconclusive. Potency is the fitted concentration of half-maximal effect.

SMILES | EPAC1 agonist | USP1 inh | EPAC2 antagonist | EPAC2 ag | BRCA1 expr act | EPAC1 antag
O=C1CC(Cc2ccccc2)C(=O)N1CCc1ccc2c(c1)OCO2 (stereo not given) | 7% | -2% | 11µM* | -19% | 2% | 11%
O=C1NC[C@H](CCCCN2C[C@H](Cc3ccccc3)N(CCc3ccccc3)C(=O)C2=O)N(CCc2ccc(O)cc2)C1=O | -9% | . | 0% | 1% | 18% | -21%
Nc1nonc1-n1nnc(C(=O)N/N=C/c2ccc(OCc3cccc(Cl)c3)cc2)c1CN1CCCCC1 | 8% | -7% | -7% | 10% | 2.5µM* | -1%
CCCn1nc(NC(=O)c2ccccn2)c2cc3cc(C)ccc3nc21 | 7% | -14% | -3% | 14% | 11µM* | -11%
Cc1noc(C)c1S(=O)(=O)N1CCCC1C(=O)O (stereo not given) | -6% | -6% | 19% | 8% | -1% | -2%
CCc1ccccc1NS(=O)(=O)c1ccc2c(c1)CCCN2C(=O)C1CCC1 | . | 2% | . | . | . | .
Cn1cnnc1SCC(=O)Nc1ccc2nc(SCc3ccccc3F)sc2c1 | 19% | -20% | -1% | 12% | 4µM* | 12%
CC(=O)Nc1ccc(NC(=O)C2(C)Cc3c(-c4ccc5c(c4)OCO5)ccnc3O2)cc1 (stereo not given) | 7% | . | -7% | 12% | -8% | -22%
CCN1C(=O)/C(=C/C=C2/SCCN2C)SC1=S | 100µM* | 25µM* | -4% | 35µM* | ? | -6%
Cc1cc(N=NC(=O)c2ccccc2O)c2ccccc2c1O | -1% | -20% | -23% | -2% | 5.6µM* | -14%
Cc1cccn2c(=O)c3cc(C#N)c(=NC(=O)c4ccco4)n(Cc4ccco4)c3nc12 | -7% | 5% | 13% | -5% | -10% | -9%
CCn1c2ccccc2c2cc(NC(=O)N3CCCCC3)ccc21 | 0% | -23% | -5% | 2% | 8.9µM* | -12%
O=C(CSc1nnc(NC(=O)c2c(F)cccc2F)s1)NC1CCCCC1 | -3% | 0% | 20% | 2% | 11% | -10%
COc1ccccc1OCCNc1ccc(S(=O)(=O)N2CCCC2)cn1 | 0% | -17% | 13% | 7% | -15% | -21%
COc1cc2c(cc1OC)CN(c1ccc(C(F)(F)F)cn1)CC2 | 3% | -26% | -20% | 9% | 13µM* | -2%
CC(C)(C)C1CCC(=O)N(CCOc2ccccc2)CC1 (stereo not given) | -2% | ? | ? | -5% | 13µM* | -19%
COCCN(C(=O)CSc1nnc(-c2ccccc2F)o1)c1c(N)n(Cc2ccccc2)c(=O)[nH]c1=O | -1% | -13% | 2% | 2% | -14% | 11%
CCN(CCN1CCCC1)C(=O)c1cc(COc2ccccc2SC)on1 | -3% | -9% | 2% | 10% | -10% | -6%
Cc1ccc(S(=O)(=O)Oc2cccc(/C=N/n3cnnc3)c2)cc1 | -2% | -5% | 3% | 5% | -35% | 2%
COc1ccc(-c2ccc(C(=O)Nc3cccc(N(C)C)c3)c3occc23)c(C)c1 | 6% | . | ? | 9% | 2.5µM* | -20%
Cc1ccc(-c2cc(C(=O)Nc3cc(C)ccc3O)no2)cc1 | -11% | -22% | 21% | 1% | 1.1µM* | 2%
NC(=O)c1cc(S(=O)(=O)N2CCc3ccccc3C2)cs1 | 8% | -22% | 4% | 7% | -18% | 4%
C=CCSc1nnc(-c2ccc([N+](=O)[O-])cc2)o1 | 0% | 1% | 1% | 8% | 10µM* | -10%
Cc1ccc(NCc2nc3ccccc3n2C)cc1C | -1% | -14% | 0% | 3% | 7.9µM* | -8%
Cc1ccc(-n2ncc3c(SCc4ccccc4)ncnc32)cc1 | 9% | -6% | -16% | 12% | 4.5µM* | -5%
SMILES | EPAC1 agonist | USP1 inh | EPAC2 antagonist | EPAC2 ag | BRCA1 expr act | EPAC1 antag
Cc1cc(/C=N/NC(=O)c2cccc([N+](=O)[O-])c2)c(C)n1-c1ccccc1 | -4% | -6% | 0% | -3% | 13µM* | -30%
CC(C)CNc1cc(NC2CCCCC2)c2c3c(onc13)-c1ccccc1C2=O | . | -15% | . | . | . | .
COc1ccc(OCCCn2c(CCNC(=O)C3CCCCC3)nc3ccccc32)cc1 | . | . | . | . | 1% | .
Cc1nc2ccc(NC(=O)c3ccc(S(=O)(=O)N(C)C)cc3)cc2s1 | 6% | -8% | 3% | 2% | -1% | -6%
COc1ccc(-c2nnc(SC(C(=O)c3c[nH]c4ccccc34)c3ccccc3)n2N)cc1OC (stereo not given) | 19% | -9% | -4% | 10% | -79% | -8%
Cc1c(C(=O)Nc2cccc([N+](=O)[O-])c2)cnn1-c1ccccc1 | -3% | -2% | -2% | 12% | 2.5µM* | -25%
O=C(O)c1cc(S(=O)(=O)Nc2ccccc2C(=O)O)ccc1O | 11% | -2% | -2% | -10% | -6% | -10%
Cc1nc(N)sc1C(=O)Nc1ccccc1 | 9% | 4% | -14% | 7% | 34% | -8%
Cn1nccc1C(=O)Nc1ccc2c(c1)OCO2 | -4% | -9% | -1% | 9% | 13µM* | 1%
COCCN(C(=O)COC(=O)c1ccccc1NCc1ccco1)c1c(N)n(Cc2ccccc2)c(=O)[nH]c1=O | -6% | -16% | 12% | 2% | -27% | 3%
CCN(CCCNC(=O)c1cc2cc3cc(C)ccc3nc2s1)c1cccc(C)c1 | . | -29% | . | . | . | .
CC1CCC(NC(=O)CSc2nnc(-c3cccnc3)o2)CC1 (stereo not given) | 10% | -11% | 2% | 6% | -4% | -22%
N#Cc1nc(-c2cccs2)oc1NCCc1ccccc1 | 14% | -30% | -2% | -3% | 11µM* | -17%
COCCCNC(=O)COc1ccc(Br)cc1Cl | 8% | -15% | 4% | 0% | 13µM* | 7%
C/C(=N/OCC(=O)Nc1ccc(C)cc1C)c1cccs1 | 15% | -6% | -5% | 13% | -16% | -13%
COc1ccc(-c2noc(Cn3c(=O)c4ccccc4n(CC(=O)Nc4cccc(OC)c4)c3=O)n2)cc1 | . | -1% | . | . | . | .
Cc1cc(C(=O)NCCc2ccccc2)ccc1[N+](=O)[O-] | 2% | -5% | 1% | 11% | 6.3µM* | -5%
COc1cc(OC)c(OC)cc1/C=C/c1ccc2ccccc2n1 | . | . | . | . | -16% | .
CN1CCN(c2ccc(-c3cccc(NC(=O)COc4ccc(Cl)cc4Cl)c3)nn2)CC1 | 3% | -12% | 17% | -3% | 16% | -16%
Nc1nc(N)nc(COc2ccccc2)n1 | 10% | -5% | -2% | 6% | 4.5µM* | 6%
CCCc1nc2ccc(C)cn2c1Cc1ccc(C)cc1 | 12% | . | -11% | 3% | 7.1µM* | -9%

Screens (PubChem)
